For one experiment, the target named is p53 wt-FL (UniProt P04637 P04637:1-393). Put plainly: pulldown; 36 nM RE; 17-fold when p53 amount doubled. The settings on record: tags: none (CosmoBio PURE IVT); chain copies: 4 inferred; dsDNA, one strand shown.
Experiment [1] addresses p53 wt-Δ22 (C-terminal truncated, lacking 372-393) (UniProt P04637 P04637:1-371). Put plainly: pulldown; 36 nM RE. The settings on record: tags: none (CosmoBio PURE IVT); chain copies: 4 inferred; dsDNA, one strand shown.

p53 wt-Δ22 (C-terminal truncated, lacking 372-393), sequence (P04637 1-371, stated change not applied, one chain of several): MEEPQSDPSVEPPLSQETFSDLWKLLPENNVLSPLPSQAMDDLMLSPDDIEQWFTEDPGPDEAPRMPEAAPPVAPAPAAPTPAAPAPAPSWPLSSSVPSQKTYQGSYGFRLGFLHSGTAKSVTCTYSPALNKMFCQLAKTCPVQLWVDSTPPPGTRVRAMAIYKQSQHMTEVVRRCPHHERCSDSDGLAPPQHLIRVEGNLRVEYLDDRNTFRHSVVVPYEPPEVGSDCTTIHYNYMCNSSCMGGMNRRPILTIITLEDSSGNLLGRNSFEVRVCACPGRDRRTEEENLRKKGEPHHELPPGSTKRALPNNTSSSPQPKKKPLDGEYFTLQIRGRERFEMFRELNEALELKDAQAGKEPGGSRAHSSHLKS
p53 wt-FL, sequence (P04637 whole entry, the tested form may be a part, one chain of several): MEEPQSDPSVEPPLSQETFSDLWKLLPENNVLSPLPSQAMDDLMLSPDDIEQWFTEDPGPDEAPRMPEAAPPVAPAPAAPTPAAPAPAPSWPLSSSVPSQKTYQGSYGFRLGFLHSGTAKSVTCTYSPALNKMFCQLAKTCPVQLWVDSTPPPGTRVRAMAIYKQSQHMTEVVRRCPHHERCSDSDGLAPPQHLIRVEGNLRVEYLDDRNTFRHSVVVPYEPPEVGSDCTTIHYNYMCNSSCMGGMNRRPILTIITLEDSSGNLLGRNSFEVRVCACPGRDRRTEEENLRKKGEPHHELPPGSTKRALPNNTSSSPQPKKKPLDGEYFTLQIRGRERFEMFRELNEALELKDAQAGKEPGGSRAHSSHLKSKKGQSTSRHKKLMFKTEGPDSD

CGCGCCTGCAAGTCCTGACTTGTCCGCGGC yielded a binding signal with p53 wt-FL of about 2.8 fold over control DNA. In the case of CTTGGGAACAAGGGCATGAGCTTGTCTGGGCT, in experiment [1], the binding signal was about 3 fold over control DNA.

The record behind these values is patent US20150359843, “P53 ACTIVATING PEPTIDES” (Agency for Science, Technology and Research, published 2015).
